Experimental findings from PubChem BioAssay AID743279 (National Center for Advancing Translational Sciences (NCATS), 2014) are described below.

Out of some 360,000 compounds screened, about 17,000 (4.7%) were called active. Roughly 5% stayed inconclusive and do not appear here. Cut-off read from the data, not from the text of the source: active = activity change below about -50%; inconclusive = mostly about -30% to -49%; inactive = weaker than that. The list comes from a sample in which actives are over-represented; it also holds similar structures and randomly drawn compounds.
% is set by controls: 0 for no effect and ±100 for the full control effect.

The assay can be described thus: qHTS for Inhibitors of Inflammasome Signaling: IL-1-beta AlphaLISA Primary Screen. The following applies: THP-1 LPS/ATP IL-1B secretion, 16 h; at 57.5 µM, active compounds read low. The procedure, abridged: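 Secreted IL-1B measured by AlphaLISA bead assay after 16 h compound exposure of THP-1 cells; compounds (final up to 57.5 uM) added 1 h before LPS (250 ng/mL) and ATP (1.25 mM) stimulation; lower signal means less secretion.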
In general terms: In qHTS, concentration-response curves come from the screen itself.
Take `COc1ccc(C2N=C(N)N=C(N)N2c2ccccc2)cc1OC` (centres undefined): the activity change is -16.9% (inactive).

For `CCNC(=O)COC(=O)/C=C/c1c(C)nn(Cc2cccc(OC)c2)c1Cl`, the activity change was -4.38% (inactive). For `O=C1/C(=C\c2cccnc2)CN(Cc2ccccc2)C/C1=C\c1cccnc1` the value was -107% (active); for `O=c1nc(NO)ccn1C1CCCO1` (centres undefined), 13.7% (inactive); for `COc1ccc(C)cc1S(=O)(=O)N1CCN(S(=O)(=O)c2cc(C(=O)O)ccc2C)CC1`, 34.7% (inactive). For `CCCCCNC(=O)C(c1ccc(OC)cc1)n1c(=O)c(-c2ccccc2)nc2ccccc21` (centres undefined), the activity change was -10.4% (inactive). With `Cc1ccc(-n2cnc3ncnc(-c4ccccc4)c32)cc1`, the activity change is -9.14% (inactive).

As to `COc1ccc(N2C(=O)c3ccccc3NC2c2ccc(OC)c(CN3CCOCC3)c2)cc1` (centres undefined), the activity change is -2.56% (inactive). In the case of `COc1cc(OC)c(C(=O)NNC(=O)c2ccccc2-n2cccc2)cc1OC`, the activity change was 3.76% (inactive). For `C/C(=N\NC(=O)Cc1ccc(Cl)cc1)c1ccccn1` the value was -103% (active).

For `Cc1cc(Cl)ccc1N1C(=O)CC(SCCC(=O)O)C1=O` (centres undefined), the activity change was 9.22% (inactive). For `CC/C(=C(/c1ccccc1)c1ccc(OCC[N+](C)(C)C)cc1)c1ccccc1`, the activity change was -61.5% (active). Take `O=C(Nc1ccc(Cl)cc1)N1CCc2[nH]c3ccccc3c2C1`: the activity change is -18.5% (inactive).

Turning to `CCc1oc(-c2ccc(OC)cc2)c(C(=O)OCCCCCO)c1C(C)OCCO` (centres undefined), the activity change is -1.94% (inactive). As to `CN1OC[C@@H]2CN(C(=O)c3cccc4ccccc34)[C@H](c3ccc(N4CCCCC4)cc3)C[C@@H]21`, the activity change was -28.3% (inactive). In the case of `COc1cc(C(O)c2nc(-c3cccc(C(=O)O)c3)cs2)ccc1F` (centres undefined) it was 1.15% (inactive); in that of `C[C@]12CCC(=O)C=C1C=CC1C2CC[C@@]2(C)C1CC[C@@]21CCC(=O)O1` (some centres undefined), -21.4% (inactive); in that of `COc1ccc(NC(=O)N(C)C[C@@H]2OCc3cn(nn3)CCCC(=O)N([C@H](C)CO)C[C@H]2C)c(OC)c1`, 9.8% (inactive). For the molecule `O=C(CN1C(=O)/C(=C\c2ccccc2F)SC1=S)Nc1nc2ccccc2s1`, the activity change is -3.88% (inactive).

Consider `O=C(CSc1ncnc2sccc12)N1CCN(C(=O)c2cccs2)CC1`, for which the activity change is -0.616% (inactive). For `NC(CSC12CC3CC(CC(C3)C1)C2)C(=O)O` (centres undefined) the value was 23.7% (inactive). For `O=C(Nc1ccc(Br)cn1)c1ccc([N+](=O)[O-])o1` the value was -155% (active); for `O=C(Cn1ccc([N+](=O)[O-])n1)NCc1cccs1`, 5.04% (inactive); for `CCCc1[nH]nc2c1C(c1ccc(Br)s1)C(C#N)=C(N)O2` (centres undefined), -99.8% (active).

For `COc1ccc(-c2csc(Nc3ccccn3)n2)cc1`, the activity change is -86.3% (active). Take `OCC(O)C1OCOC(C(O)CO)C1O` (centres undefined): the activity change was -2.84% (inactive). Turning to `Cc1c(NC(=O)c2coc(=O)c(Br)c2)c(=O)n(-c2ccccc2)n1C`, the activity change is -72.5% (active).

For `CCCCC[C@@H]1C=C(C(=O)OCC)[C@H](c2ccccc2)N1S(=O)(=O)c1ccc(C)cc1`, the activity change was 37.3% (inactive). Regarding `Cn1cnnc1SCC(=O)Nc1ccc(N2CCOCC2)cc1`, the activity change is 19.7% (inactive). As for `CSc1nc(-c2ccccc2)nc(C(Cl)Cl)n1`, the activity change is -99.1% (active). For `CSc1ccc(CNC(=O)C2(C)CCCN2C)cc1` (centres undefined) the value was -5.74% (inactive); for `CC(C)(C)NC(=O)CN(Cc1cccs1)C(=O)CNS(=O)(=O)c1ccccc1`, -55.8% (active); for `Cc1cccc(C(=O)OCC(=O)Nc2sccc2C(N)=O)c1C`, -7.19% (inactive). For `CCCCCc1c(C)nc(N2CCN(Cc3ccc4c(c3)OCO4)CC2)[nH]c1=O` the value was -0.641% (inactive).

`CC(C)=C1SC(N2CCN(c3cccc(C)c3)CC2)=NC1=O`: the activity change is -56.9% (active). With `C=CC(=O)Nc1ccc(Nc2ccnc(Nc3ccc(N4CCN(C)CC4)cc3)n2)cc1`, the activity change is -83.2% (active). In the case of `Cc1ccccc1S(=O)(=O)N1[C@@H](c2cccc(Cl)c2)C(C(=O)OC(C)(C)C)=CC[C@H]1c1ccc(Cl)cc1` it was -7.69% (inactive); in that of `O=C(CCCOc1ccc(Cl)cc1Cl)NNC(=O)C1CCC1`, -7.73% (inactive); in that of `CCOC(=O)CC1COCCN1C(=O)c1cc(COc2ccc(F)c(F)c2)on1` (centres undefined), 64.4% (inactive). `COc1ccc(CCNC(=O)COC(=O)Cc2cc(OC)c(OC)c(OC)c2)cc1`: the activity change is 28% (inactive). In the case of `CCNC(=O)C1(C)CCCN(C(=O)c2ccc3ccccc3n2)C1` (centres undefined), the activity change is -16.3% (inactive). In the case of `CN(CCc1ccccc1)C(=O)c1cccc(NC(=O)Cc2cccc(NC(=O)C3CCCN(C(=O)CCc4ccccc4)C3)c2)c1` (centres undefined) it was -21.4% (inactive); in that of `C[C@@H]1CCCCO[C@H](CN(C)Cc2ccccc2)[C@@H](C)CN([C@H](C)CO)C(=O)c2cc(NS(=O)(=O)c3ccc(Cl)cc3)ccc2O1`, -50.8% (active); in that of `N#CC1=C(N)OC2=C(C(=O)CCC2)C1C1CC=CCC1` (centres undefined), 0.456% (inactive). `O=C1C=CC(=O)N1c1ccc(N2CCCCC2)cc1`: the activity change was -102% (active). For `O=C(COc1ccc(Br)cc1F)NCC1(N2CCCCC2)CCCCC1`, the activity change is -9.53% (inactive). Turning to `CCOC(=O)Nc1ccc2c(c1)N(C(=O)CCN1CCN(CCO)CC1)c1ccccc1CC2`, the activity change was -7.2% (inactive). Take `O=C(NNc1c2ccccc2nc2ccccc12)c1cc2ccccc2cc1O`: the activity change is -60.2% (active).

Consider `N/C(=N\OC(=O)Cc1ccc([N+](=O)[O-])cc1)c1ccccn1`, for which the activity change was -21.1% (inactive).

Turning to `Cc1ccc(C(=O)/C=C/Nc2ccc(S(=O)(=O)Nc3onc(C)c3C)cc2)cc1`, the activity change is 31.6% (inactive).

`CCOC(=O)c1nnn(-c2nonc2-n2cccc2)c1CN1CCOCC1`: the activity change is 9.61% (inactive).

For `COc1cc(NC(=O)C2=C(C)OCCS2)c(Cl)cc1C(=O)NCCCN1CCCC(C)C1` (centres undefined), the activity change was -28.6% (inactive). As to `COC(=O)[C@]12CCCCC=C1N(CCC1=CCCCC1)C(=O)[C@H](CC(=O)N1CCSCC1)C2`, the activity change was -3.86% (inactive). Consider `CCOc1ccc(OCc2cccc(C(=O)N(CC)CC)c2)cc1`, for which the activity change was 0% (inactive).

`O=C(CNC(=O)N1CC(=O)Nc2ccccc21)Nc1ccc(Br)cc1F`: the activity change was 16.8% (inactive). Turning to `COc1ccc(CNC(=O)COC(=O)c2sccc2C)cc1OC`, the activity change was 12.1% (inactive). On to `O=C(c1ccc(=O)[nH]c1)N(Cc1ccco1)C1(C(=O)NC2CCCCC2)CCCCC1`, for which the activity change is -5.54% (inactive).

Turning to `CCCC/C(C)=N/NC(=O)NC1CCCCC1`, the activity change was 14.3% (inactive). Regarding `Cc1ccc(CN2CC(C(=O)N3CCN(S(=O)(=O)c4ccccc4)CC3)CC2=O)cc1` (centres undefined), the activity change was -19.1% (inactive). As for `COc1cccc(-n2cc3c(c2-c2ccccc2)c(=O)n(C)c(=O)n3C)c1`, the activity change was 18.5% (inactive).

As for `Cn1c(=O)n(C)c2cc(/C=N/NC(=O)c3cccc(Br)c3)ccc21`, the activity change was -10.6% (inactive). In the case of `COc1cccc2oc(CCc3ccccc3)cc(=O)c12` it was -5.15% (inactive); in that of `COCCNC(=O)C1(C)CCCN(Cc2cccc(F)c2)C1` (centres undefined), -12.6% (inactive). `COC(C/C=C/C(=O)[C@@H](C)OCc1ccccc1)OC`: the activity change is -95.4% (active). In the case of `COc1ccc(N(C(=O)c2snc(C(N)=O)c2N)C(C(=O)NC2CCCC2)c2ccco2)cc1OC` (centres undefined) it was 37% (inactive); in that of `CCCN1CCn2c3c(c4cc(Br)ccc42)CCCC31` (centres undefined), 42.1% (inactive).

In the case of `COc1ccc(/C=C/C(=O)Nc2c(C)nn(C)c2C)cc1COc1ccc(Br)cc1`, the activity change was -24.2% (inactive). For `Cc1cc(-c2nnc(SCC(=O)Nc3ccc(F)cc3)n2N)n[nH]1` the value was 20.7% (inactive); for `CC(=O)Oc1c(C(=O)c2nnc(C)o2)c(=O)n(Cc2ccccc2)c2ccccc12`, -63.6% (active); for `COc1ccc(C(=O)Nc2ccc3nc(N4CCCCC4)cc(C)c3c2)cc1OC`, 30.7% (inactive). In the case of `O=C1CCN(CCc2ccccc2)CCN1CCOc1ccccc1` it was 23.9% (inactive). With `O=C(NCc1cccnc1)c1ccc2nc([C@@H]3O[C@H](CO)[C@H](O)[C@H](O)[C@H]3O)[nH]c2c1`, the activity change was 2.47% (inactive). Regarding `Cc1cccc(C)c1NC(=O)C(c1cccc2ccccc12)n1c(=O)c(-c2ccco2)nc2ccccc21` (centres undefined), the activity change is 7.42% (inactive). Take `CC(=O)Nc1ccc(NC(=O)C(C)OC(=O)c2ccccc2C(=O)c2ccc(Cl)c([N+](=O)[O-])c2)cc1` (centres undefined): the activity change is -108% (active). `COc1ccc(C(C(O)C(=O)c2c[nH]c3ccccc23)N2CCN(c3ccccc3)CC2)cc1` (centres undefined): the activity change is 14.4% (inactive). `c1ccc(C(=NNc2nc3ccccc3s2)c2ccccn2)cc1`: the activity change is -21.7% (inactive). As for `COc1ccc(N2CCN(C3CCCCC3NS(=O)(=O)c3ccccc3)CC2)cc1` (centres undefined), the activity change is -0.438% (inactive). Regarding `COC(=O)[C@H]1C[C@H](OC(=O)NCc2ccccc2)[C@@]2(O)CN(S(=O)(=O)c3ccc(C)cc3)CC2[C@H]1C(=O)OC` (some centres undefined), the activity change was -4.9% (inactive). For the molecule `CC1CC(C)CN(c2ccc(S(=O)(=O)N3CCOCC3)cc2)C1` (centres undefined), the activity change is -9.62% (inactive).

On to `CC(C)(C)NC(=O)c1cc(NC(=O)c2ccco2)cc(NC(=O)c2ccco2)c1`, for which the activity change was 3.33% (inactive).

With `O=c1[nH]c2ccccc2n1C1CCN(CCOc2ccccc2)CC1`, the activity change is -51.9% (active). In the case of `CCn1ccnc1CN(C)C(=O)c1cc(COc2ccc(Cl)cc2OC)on1` it was -11% (inactive). For `CC(C)c1csc(CN2CCC(CO)(Cc3ccccc3)CC2)n1` the value was -21.7% (inactive); for `COc1cc(/C=C(\C#N)c2nc3ccccc3[nH]2)ccc1O`, -65.7% (active).

Turning to `CCCCCCCCN1C(=O)[C@H](CC(=O)NCc2cccc3ccccc23)C[C@@]2(C(=O)OC)CCCCC=C12`, the activity change was -30% (inactive). In the case of `COc1ccc([C@H]2C[C@@H](n3cc(COC(=O)c4ccccc4)nn3)[C@H](O)CN2C(=O)c2cccs2)cc1` it was 3.71% (inactive); in that of `CC(OC(=O)c1ccccc1NCCO)C(=O)Nc1ccnn1C(C)C` (centres undefined), 0% (inactive); in that of `COc1ccc(S(=O)(=O)N[C@@H]2C=C[C@@H](CC(=O)N3CCc4ccccc4C3)O[C@@H]2CO)cc1`, 12.3% (inactive). In the case of `Cc1ccc(Cc2c(C)nc3nc(SCC(=O)NCCN4CCOCC4)nn3c2C)cc1`, the activity change is 7.76% (inactive).
